This note sets out measurements from PubChem BioAssay (Tox21).

Assay [1] in a line: qHTS assay for small molecule agonists of the p53 signaling pathway (AID 651631; calls by dose curve; also: nearly all actives have a fitted effect of over 15% in size; also: potency is read from the fitted curve at half-maximal effect). In outline: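 Fluorescence intensity from cleaved LiveBLAzer B/G substrate (2 h, room temperature) served as the signal. Beforehand, HCT-116 reporter cells bearing p53 response elements were treated 16 h at 37 °C with DMSO-dissolved compounds.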
(Quantitative high-throughput screening tests each substance at several concentrations.)

Assay [2] in a line: qHTS assay for small molecules that induce genotoxicity in human embryonic kidney cells expressing luciferase-tagged ATAD5 (AID 651632). Also: nearly all actives have a fitted effect of over 15% in size. The essentials: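 Test compounds were delivered by pin tool onto HEK293T reporter cells (2,000/well) expressing ATAD5 fused to luciferase. After 16 hr at 37C, 5% CO2, Amplite was added for 30 min at room temperature and luminescence was measured.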

Assay [3] can be described thus: qHTS assay for small molecule agonists of the p53 signaling pathway - cell viability (AID 651633; calls by dose curve; also: nearly all actives have a fitted effect of over 30% in size; also: potency is read from the fitted curve at half-maximal effect;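 as to activity change, negative = cytotoxicity: p53RE-bla HCT reporter cells with a stable beta-lactamase p53 reporter; series mostly up to about 83 µM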). In outline:
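Viability counter-read: CellTiter-Glo luminescence (30 min, room temperature) in the same p53RE-bla plates. These plates had been exposed to compounds for 16 h at 37 C.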

Assay [4] is described as follows: qHTS assay for small molecules that induce genotoxicity in human embryonic kidney cells expressing luciferase-tagged ATAD5 - cell viability (AID 651634; calls by dose curve; also: nearly all actives have a fitted effect of over 25% in size; also: potency is read from the fitted curve at half-maximal effect). In outline:
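Quantitative high-throughput format. HEK293T cells expressing ATAD5 fused to luciferase were plated at 2,000 cells/well and treated 15.5 hr with compound versus DMSO. Viability was determined by fluorescent live-cell protease substrate, 30 min at 37C.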

Assay [5] can be described thus: qHTS assay for small molecule disruptors of the mitochondrial membrane potential - cell viability (AID 720634; calls by dose curve;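 also: human HepG2 liver cancer cells; series mostly up to about 83 µM; nearly all actives have a fitted effect of over 20% in size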). In outline: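 Same-well counter-screen: following the MMP dye addition, CellTiter-Glo was added to 1 hr compound-treated HepG2 cells and luminescence read after 30 min at room temperature.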
The nature of assay [6]: qHTS assay for small molecule disruptors of the mitochondrial membrane potential (AID 720635). Also: potency is read from the fitted curve at half-maximal effect. The essentials:
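Mitochondrial membrane potential tracked with Mito-MPS dye, red aggregates (ex 540/em 590 nm) against green monomers (ex 490/em 535 nm). Compound treatment 1 hr at 37C, dye 30 min in HepG2.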

Assay [7] is described as follows: qHTS assay to test for compound auto fluorescence at 590 nm (red) in HepG2 cells (AID 720674). The essentials:
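1 hr compound incubation on HepG2 cells, 37 C, 5% CO2; plate read ex 540 nm / em 590 nm; intensities reported as Rose Bengal sodium equivalents.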

Assay [8] is described as follows: qHTS assay to test for compound auto fluorescence at 535 nm (green) in HepG2 cells (AID 720675).
The nature of assay [9]: qHTS assay to test for compound auto fluorescence at 460 nm (blue) in HEK293 cells (AID 720678). In outline: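 HEK293 cells (2,000 per well, medium with 10% dialyzed FBS) attached for 4-5 hr at 37C, then received compound and stood overnight at 37C, 5% CO2. Blue fluorescence was read at Ex/Em 405/460 nm and expressed relative to triamterene.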
The nature of assay [10]: qHTS assay to test for compound auto fluorescence at 590 nm (red) in HEK293 cells (AID 720679). In outline:
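HEK293 cells (2,000/well, medium with 10% dialyzed FBS) attached for 4-5 hr at 37C, received 23 nL compound and were incubated overnight at 37C, 5% CO2. Red fluorescence was then read at 540/590nm Ex/Em, referenced to Rose Bengal sodium.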

Assay [11] is described as follows: qHTS assay to test for compound auto fluorescence at 535 nm (green) in HEK293 cells (AID 720680).
Assay [12] is described as follows: qHTS assay to test for compound auto fluorescence at 460 nm (blue) in HEK293 cell free culture (AID 720681). The essentials:
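Blue fluorescence (Ex 405/Em 460 nm, triamterene-equivalent) was read immediately after pin transfer of compound or DMSO into medium (DMEM, 10% FBS) without cells.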

The nature of assay [13]: qHTS assay to test for compound auto fluorescence at 535 nm (green) in HEK293 cell free culture (AID 720682). In outline:
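Intrinsic compound fluorescence is measured in culture medium containing 10% FBS, with excitation at 485 nm and detection at 535 nm, referenced to fluorescein.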

A short description of assay [14]: qHTS assay to test for compound auto fluorescence at 590 nm (red) in HEK293 cell free culture (AID 720683). In outline:
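Red-channel autofluorescence of compounds in culture medium (DMEM, 10% FBS), no cells, measured at 540/590 nm. Rose Bengal sodium is the reference fluorophore for equivalence.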

The nature of assay [15]: qHTS assay to test for compound auto fluorescence at 590 nm (red) in HepG2 cell free culture (AID 720684). In outline:
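Cell-free; medium MEM + 10% FBS; compound or DMSO added by pintool; read Ex 540/Em 590 nm; Rose Bengal sodium as red reference fluorophore.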

Assay [16] is described as follows: qHTS assay to test for compound auto fluorescence at 460 nm (blue) in HepG2 cell free culture (AID 720685). In outline: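 Cell-free plates of MEM plus 10% FBS received 23 nL compound or DMSO vehicle; blue-channel (405/460 nm) intensity scored against triamterene as reference fluorophore.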
Assay [17] in a line: qHTS assay to test for compound auto fluorescence at 535 nm (green) in HepG2 cell free culture (AID 720686).
The nature of assay [18]: qHTS assay to test for compound auto fluorescence at 460 nm (blue) in HepG2 cells (AID 720687). In outline:
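Blue-channel autofluorescence (Ex/Em 405/460 nm, triamterene-equivalent) was measured after 1 hr compound exposure at 37 C, 5% CO2. Cells were HepG2, plated overnight at 37 C in MEM plus 10% FBS.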

For assay [19], the target named is Glucocorticoid receptor (Homo sapiens) (UniProt P04150). As to the kind of experiment: qHTS assay to identify small molecule antagonists of the glucocorticoid receptor (GR) signaling pathway (AID 720692; active = well fitted inhibition curve with a large enough effect in the signal ratio in the repeat runs, not every such curve was filed as active; the % refers to the signal ratio; also: potency is read from the fitted curve at half-maximal effect). The essentials: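 GRE-bla HeLa line, dex-stimulated (5 nM final). Compound exposure 18 h, 37 C. Beta-lactamase FRET read after 2 h RT substrate.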
Chain of Glucocorticoid receptor (Homo sapiens) (P04150 whole entry, looked up): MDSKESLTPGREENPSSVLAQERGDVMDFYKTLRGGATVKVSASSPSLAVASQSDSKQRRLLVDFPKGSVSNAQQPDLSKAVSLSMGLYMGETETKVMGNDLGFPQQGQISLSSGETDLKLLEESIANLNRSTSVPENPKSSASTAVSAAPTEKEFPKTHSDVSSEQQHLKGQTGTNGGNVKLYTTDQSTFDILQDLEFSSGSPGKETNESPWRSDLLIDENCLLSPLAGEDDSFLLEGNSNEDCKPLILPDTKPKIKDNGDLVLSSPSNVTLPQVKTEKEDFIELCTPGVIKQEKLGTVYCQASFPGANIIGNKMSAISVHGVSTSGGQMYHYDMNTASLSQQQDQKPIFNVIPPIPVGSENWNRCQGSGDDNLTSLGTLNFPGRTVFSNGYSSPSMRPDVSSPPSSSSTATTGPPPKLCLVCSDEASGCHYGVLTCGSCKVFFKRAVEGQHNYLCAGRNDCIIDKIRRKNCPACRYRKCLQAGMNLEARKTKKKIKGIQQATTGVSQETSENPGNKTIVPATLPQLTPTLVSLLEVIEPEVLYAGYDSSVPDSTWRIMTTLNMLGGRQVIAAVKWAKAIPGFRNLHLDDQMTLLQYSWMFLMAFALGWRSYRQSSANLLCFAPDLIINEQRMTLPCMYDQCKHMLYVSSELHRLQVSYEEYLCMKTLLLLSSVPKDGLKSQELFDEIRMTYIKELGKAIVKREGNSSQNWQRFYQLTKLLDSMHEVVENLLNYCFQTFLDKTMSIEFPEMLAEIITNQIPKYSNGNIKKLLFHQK
Assay [20] has the same target. As to the kind of experiment: qHTS assay to identify small molecule agonists of the glucocorticoid receptor (GR) signaling pathway (AID 720691; active = well fitted activation curve with a large enough effect in the signal ratio in the repeat runs, not every such curve was filed as active; the % refers to the signal ratio). The essentials: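 A HeLa cervical cancer line expressing GR and a glucocorticoid response element-driven beta-lactamase gene is treated with compounds for 18 h; LiveBLAzer B/G FRET substrate is then applied and fluorescence read.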

Several values for one entry are separate records, joined by “and”; a condition that tells them apart may be missing. Equal values may be shown once. Unmarked numbers belong to inactive results. Inconclusive results are not listed. Activity calls are given as the source filed them. Unless noted, calls follow the shape of the dose curve; as a rule, active = well fitted curve in the direction sought with a large enough effect in the repeat runs; inconclusive = weak or mixed curves; inactive = no such curve, though single readings can be large; an effect the other way counts as inactive or inconclusive.
% is scaled to controls: 0 for no effect and ±100 for the full control effect.

Consider `CCCCCCCCCCCCCC[N+](C)(C)C`, for which the Potency is 21.1 µM (active) in assay [1]; 26.6 µM (active) in assay [3]; 17.6 µM (active) and 13.2 µM (active) and 6.85 µM (active) in [6]; 15.5 µM (active) in assay [19]. The Potency result in assay [2], in [4], in [5], in assay [7], in assay [8] and in [9] was “inactive” each time. Also, the Potency entry in [10], in [11], in assay [12], in assay [13], in [14] and in assay [15] was “inactive” in each case. The Potency entry in assay [16], in [17] and in assay [18] was “inactive” throughout.

As to `CC(C)(C)CC(C)(C)c1ccc(Nc2ccc(C(C)(C)CC(C)(C)C)cc2)cc1`, the activation in assay [1] was -6.72% [at 8.3 µM]; in assay [2] it was 2.9% [at 8.08 µM]; in [20], -1.13% [at 6.9 µM]. For the same compound, the results for the activity change, negative = cytotoxicity in assay [3] and in assay [5] were -13.1% [at 8.08 µM] and 4.18% [at 8.08 µM], respectively. The activity, negative = cytotoxicity in assay [4] is 13.9% [at 8.08 µM]. Besides, the ratio activity, negative = MMP loss in assay [6] is 34.3% [at 8.08 µM]. In addition, the fluorescence, relative to Rose Bengal in [7] is 0.212% [at 3.72 µM]. Besides, the fluorescence, % of fluorescein control is 0.0549% [at 3.72 µM] in [8] and 0.0526% [at 3.72 µM] in assay [17]. For the same compound, in [9], the fluorescence, % of triamterene was -0.186% [at 3.72 µM]. In addition, the fluorescence, % of fluorescent control in assay [10] is -0.94% [at 3.72 µM]; in [14], 0.0404% [at 3.72 µM]; in [16], 0.0515% [at 3.72 µM]; in assay [18] it was 0.0384% [at 3.72 µM]. In addition, the fluorescence, % of fluorescein in assay [11] was -0.0015% [at 3.72 µM]. Further, in assay [13], the activity change was 0.0494% [at 3.72 µM, hits give high values]. In [15], the fluorescence, % of Rose Bengal is 0.189% [at 3.72 µM]. The activity change, negative = inhibition in [19] was -25.8% [at 7.04 µM].

For `CC(C)OC(=O)C(O)(CC(=O)O)CC(=O)O`, the Potency entry in assay [1], in [2], in assay [3], in assay [4], in assay [5] and in [6] was “inactive” in each case. Further, the Potency result in [7], in assay [8], in [9], in assay [10], in [11] and in assay [12] was “inactive” each time. For the same compound, the Potency result in [13], in [14], in assay [15], in assay [17] and in assay [18] was “inactive” in each case.

Turning to `COc1cccc(OC)c1C(=O)O`, the Potency entry in assay [1], in assay [2], in assay [3], in [4], in assay [5] and in [6] was “inactive” each time. The Potency entry in assay [7], in assay [8], in [9], in [10], in [11] and in assay [12] was “inactive” each time. Further, the Potency entry in assay [13], in assay [14], in assay [15], in [16], in assay [17] and in [18] was “inactive” each time. Besides, the Potency result in [20] and in assay [19] was “inactive” in each case.

As for `Cc1ccc(N/N=c2\c(=O)cc/c(=N\Nc3ccc(S(=O)(=O)O)cc3)c2=O)c(C)c1`, the Potency entry in [1], in [2], in assay [3], in assay [5], in [7] and in [8] was “inactive” each time. Besides, the Potency result in assay [9], in assay [10], in [11], in assay [12], in assay [13] and in assay [14] was “inactive” throughout. Moreover, the Potency result in [15], in assay [17] and in assay [18] was “inactive” in each case. For the same compound, the Potency in assay [4] is 61.1 µM (active).

Consider `COc1ccc(NC(=O)CC(C)=O)cc1`, for which the Potency entry in [1], in assay [2], in assay [3], in assay [4], in [5] and in [7] was “inactive” throughout. Moreover, the Potency result in assay [8], in assay [10], in assay [11], in [12], in assay [13] and in [14] was “inactive” throughout. For the same compound, the Potency result in assay [15], in assay [17] and in assay [18] was “inactive” in each case.

In the case of `O=S(=O)(O)c1ccc(N=Nc2c(O)ccc3ccccc23)cc1`, the Potency entry in [1], in assay [2], in [3], in assay [5], in assay [7] and in [8] was “inactive” throughout. Further, the Potency entry in assay [9], in assay [10], in assay [12], in assay [13], in assay [14] and in [15] was “inactive” in each case. The Potency entry in assay [16], in assay [17], in assay [18] and in [20] was “inactive” in each case. Also, the Potency in assay [4] was 27.3 µM (active).
